Data from PubChem BioAssay (Tox21).
Several values for one entry are separate records, joined by “and”; a condition that tells them apart may be missing. Equal values may be shown once. Results filed as inconclusive are left out. A call without a number means that no potency is given here. Some compounds were tested as several samples or in several runs, with calls that do not always agree. Activity calls are given as the source filed them. Unless noted, calls follow the shape of the dose curve; as a rule, active = well fitted curve in the direction sought with a large enough effect in the repeat runs; inconclusive = weak or mixed curves; inactive = no such curve, though single readings can be large; an effect the other way counts as inactive or inconclusive.

Tests used:
[1] = qHTS assay to identify small molecule antagonists of the estrogen related receptor (ERR) signaling pathway from Tox21 library (AID 1224848); also: nearly all actives have a fitted effect of over 50% in size
Summary of the method: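 Tox21 10K compounds in DMSO tested for ERR pathway antagonism in NTP's ERR cell line; 18 h, 37 C exposure; ONE-Glo luminescence.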

[2] = qHTS assay to identify small molecule agonists of the estrogen related receptor (ERR) signaling pathway from Tox21 library (AID 1224849; calls by dose curve; also: nearly all actives have a fitted effect of over 15% in size); conditions: ERR reporter cell line, ONE-Glo luciferase, 18 h; at 92.4 µM (top of the series)
Summary of the method: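 Tox21 compounds tested for ERR agonism in an NTP reporter cell line: 18 h treatment at 37 C, then ONE-Glo luminescence.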

[3] = qHTS RealTime-Glo MT Cell Viability Assay in HepG2 cells - 24 hour (AID 1224867); also: nearly all actives have a fitted effect of over 50% in size
Summary of the method: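 Cell number in HepG2 cultures estimated from NanoLuc luminescence generated by metabolic reduction of a prosubstrate by living cells. The homogeneous, nonlytic format allowed repeated reads at 0, 8, 16, 24, 32 and 40 h of compound exposure.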

[4] = A CellTox Green Cytotoxicity Assay to monitor cytotoxicity in HEK293 cells - 0 hour (AID 1224869); also: nearly all actives have a fitted effect of over 50% in size; also: potency is read from the fitted curve at half-maximal effect
Summary of the method: (§1)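 Tox21 screen in HEK293: membrane-impermeant cyanine dye fluoresces on binding dead-cell DNA; compound pinned 5 h post-seeding, plates held at 37 C, signal read repeatedly through 40 h.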

[5] = qHTS RealTime-Glo MT Cell Viability Assay in HepG2 cells - 40 hour (AID 1224870); also: nearly all actives have a fitted effect of over 50% in size
Summary of the method: (§2)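 HepG2 cells mixed with RealTime-Glo MT reagents (NanoLuc plus cell-permeant prosubstrate) were seeded at 600 cells/well, incubated 5 h at 37 C/5% CO2, then pinned with compounds in DMSO; nonlytic luminescence tracked viability during 40 h treatment.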

[6] = A CellTox Green Cytotoxicity Assay to monitor cytotoxicity in HEK293 cells - 40 hour (AID 1224871); also: nearly all actives have a fitted effect of over 45% in size; also: potency is read from the fitted curve at half-maximal effect
Summary of the method: as §1

[7] = qHTS RealTime-Glo MT Cell Viability Assay in HepG2 cells - 8 hour (AID 1224873); also: nearly all actives have a fitted effect of over 55% in size
Summary of the method: as §2

[8] = qHTS RealTime-Glo MT Cell Viability Assay in HEK293 cells - 32 hour (AID 1224868); also: nearly all actives have a fitted effect of over 50% in size; also: potency is read from the fitted curve at half-maximal effect
Summary of the method: (§3)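 Homogeneous bioluminescent viability format in HEK293 cells (600 cells/well). Following 5 h at 37 C/5% CO2, 23 nL compound was pintooled; the signal was measured repeatedly during 40 h incubation.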

[9] = qHTS RealTime-Glo MT Cell Viability Assay in HEK293 cells - 16 hour (AID 1224872)
Summary of the method: as §3

[10] = qHTS RealTime-Glo MT Cell Viability Assay in HEK293 cells - 40 hour (AID 1224874); conditions: RealTime-Glo luminescence; max response: stronger effect = lower value; also: nearly all actives have a fitted effect of over 50% in size
Summary of the method: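 HEK293 + NanoLuc + prosubstrate, 600 cells/well; 5 h, 37 C/5% CO2; compound 23 nL in DMSO by pintool; 37 C; luminescence read at 0, 8, 16, 24, 32 and 40 h time points.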

Row | Compound | Potency [1] | activity change, positive = activation [2] | outcome [3] | Potency [4] | outcome [5] | Potency [6] | outcome [7] | Potency [8] | outcome [9] | max response [10]
1 | O=[N+]([O-])c1ccc(Oc2ccc(Cl)cc2Cl)cc1 | inactive | -5.45% (inactive) and -4.04% (inactive) | inactive | inactive | inactive | inactive | inactive | – | – | –
2 | O=Cc1cccc(Oc2ccccc2)c1 | – | – | inactive | inactive | inactive | inactive | inactive | inactive | inactive | –
3 | CC(C)=C[C@@H]1[C@@H](C(=O)OCc2coc(Cc3ccccc3)c2)C1(C)C | – | – | inactive | inactive | inactive | inactive | inactive | inactive | inactive | –
4 | O=c1n(Cl)c(=O)n(Cl)c(=O)n1Cl | – | – | inactive | inactive | inactive | inactive | inactive | inactive | inactive | –
5 | Clc1ccc(Cl)cc1 | – | – | inactive | inactive | inactive | inactive | inactive | inactive | inactive | 6.61% (inactive) and 0.839% (inactive)
6 | COP(N)(=O)SC (stereo not given) | – | – | inactive | inactive | inactive | inactive | inactive | inactive | inactive | -1.86% (inactive) and 15.3% (inactive)
7 | O=S(=O)(c1ccc(Cl)cc1)c1cc(Cl)c(Cl)cc1Cl | – | – | inactive | inactive | inactive | inactive | inactive | inactive | inactive | –
8 | C1CN2CCN1CC2 | – | – | inactive | inactive and 21.9 µM (active) | inactive | inactive and 17.4 µM (active) | inactive | inactive | inactive | 1.08% (inactive) and 21.8% (inactive)
9 | Nc1ccc(Br)cc1 | – | – | inactive | inactive | inactive | inactive | inactive | inactive | inactive | –
10 | NCCc1ccc(O)cc1 | – | – | inactive | inactive | inactive | inactive | inactive | inactive | inactive | –
11 | C=CCO | – | – | inactive | inactive and 43.6 µM (active) | inactive | inactive and 34.7 µM (active) | inactive | inactive | inactive | –
12 | CCCCCOC(=O)c1ccccc1C(=O)OCCCCC | – | – | inactive | inactive | inactive | inactive | inactive | inactive | inactive | –
13 | Cc1ccc(N)cc1N | inactive | 49% (active) | inactive | inactive | inactive | inactive | inactive | – | inactive | 14.6% (inactive)
14 | Cc1ccccc1O | – | – | inactive | inactive | inactive | inactive | inactive | inactive | inactive | –
15 | [O-][Cl+2]([O-])O | – | – | inactive | inactive | inactive | inactive | inactive | inactive | inactive | –
16 | NCC(O)c1ccc(O)cc1 (stereo not given) | – | – | inactive | inactive | inactive | inactive | inactive | inactive | inactive | -6.22% (inactive) and 3.7% (inactive)
17 | Oc1ccccc1Cl | – | – | inactive | inactive | inactive | inactive | inactive | inactive | inactive | –
18 | Cc1cc(Cl)ccc1O | – | – | inactive | inactive | inactive | inactive | inactive | inactive | inactive | 4.2% (inactive) and 2.39% (inactive)
19 | CC(Br)C(=O)O (stereo not given) | – | – | inactive | inactive | inactive | inactive | inactive | inactive | inactive | 0.901% (inactive) and -24.8% (inactive)
20 | O=c1[nH]c2ccccc2c(=O)o1 | – | – | inactive | inactive | inactive | inactive | inactive | inactive | inactive | -0.172% (inactive)
21 | CC(C)NC(=O)N1CC(=O)N(c2cc(Cl)cc(Cl)c2)C1=O | inactive | -27.3% (inactive) and -5.72% (inactive) | inactive | inactive | inactive | inactive | inactive | – | – | –
22 | Cc1ccc([N+](=O)[O-])cc1C | – | – | inactive | inactive | inactive | inactive | inactive | inactive | inactive | -0.25% (inactive) and 2.38% (inactive)
23 | COC(=O)c1ccccc1N | inactive | 4.73% (inactive) and 5.15% (inactive) | inactive | inactive | inactive | inactive | inactive | inactive | – | 1.4% (inactive) and 10.1% (inactive)
24 | CN(C)[C@@H]1C(=O)C(C(N)=O)=C(O)[C@@]2(O)C(=O)C3=C(O)c4c(O)cccc4[C@@](C)(O)[C@H]3C[C@@H]12 | – | – | inactive | inactive | inactive | inactive | inactive | inactive | inactive | –
25 | C1CC2OC2CC1C1CO1 (stereo not given) | – | – | inactive | inactive | inactive | inactive | inactive | inactive | inactive | 9.84% (inactive)
26 | CCOP(=S)(OCC)Oc1cnc2ccccc2n1 | – | – | inactive | inactive | inactive | inactive | inactive | inactive | inactive | 0.949% (inactive)
27 | c1cc2c3c(cccc3c1)CC2 | – | – | inactive | inactive | inactive | inactive and 43.6 µM (active) | inactive | inactive | inactive | 0.321% (inactive) and -19.1% (inactive)

Row | Compound | Potency [1] | activity change, positive = activation [2] | outcome [3] | Potency [4] | outcome [5] | Potency [6] | outcome [7] | Potency [8] | outcome [9] | max response [10]
28 | COC(=O)NC(=S)Nc1ccccc1NC(=S)NC(=O)OC | – | – | inactive | inactive | inactive | inactive | inactive | inactive | inactive | –
29 | Nc1c(Cl)c(Cl)nc(C(=O)O)c1Cl | – | – | inactive | inactive | inactive | inactive | inactive | inactive | inactive | –
30 | O=[N+]([O-])c1ccc([As](=O)(O)O)cc1 | – | – | inactive | inactive | inactive | inactive | inactive | inactive | inactive | –
31 | c1ccc(OP(Oc2ccccc2)Oc2ccccc2)cc1 | – | – | inactive | inactive | inactive | inactive | inactive | inactive | inactive | –
32 | C#CC(C)(C)NC(=O)c1cc(Cl)cc(Cl)c1 | – | – | inactive | inactive | inactive | inactive | inactive | inactive | – | -9.66% (inactive)
33 | [N-]=[N+]=[N-] | – | – | inactive | inactive | inactive | inactive | inactive | inactive | inactive | -10.7% (inactive) and 2.12% (inactive)
34 | CCCN(CCC)N=O | – | – | inactive | inactive | inactive | inactive | inactive | inactive | – | -0.648% (inactive) and 5.21% (inactive)
35 | CC(NC(C)(C)C)C(=O)c1cccc(Cl)c1 (stereo not given) | – | – | inactive | inactive | inactive | inactive | inactive | inactive | – | –
36 | O=C(O)c1ccccn1 | – | – | inactive | inactive | inactive | inactive | inactive | inactive | – | -2.82% (inactive) and 14.7% (inactive)
37 | CCCCN(CC)C(=O)SCCC | – | – | inactive | inactive | inactive | inactive | inactive | inactive and 19.5 µM (active) | inactive | 0.284% (inactive)
38 | c1ccc(-c2ccccc2)cc1 | – | – | inactive | inactive | inactive | inactive | inactive | inactive | inactive | -0.911% (inactive) and -11.7% (inactive)
39 | CC(Oc1ccc(Cl)cc1Cl)C(=O)O (stereo not given) | – | – | inactive | inactive | inactive | inactive | inactive | inactive | – | –
40 | Cc1cc(-c2cc(C)c(N)c(C)c2)cc(C)c1N | – | – | inactive | inactive | inactive | inactive | inactive | inactive | inactive | -25.8% (inactive) and -12.6% (inactive)
41 | CCCCCCCCCCCC#N | – | – | inactive | inactive and 45.2 µM (active) | inactive | inactive and 40.3 µM (active) | inactive | inactive | inactive | -12% (inactive) and 12.1% (inactive)
42 | C=C(C)CCl | – | – | inactive | inactive | inactive | inactive | inactive | inactive | – | 0.792% (inactive) and 2.61% (inactive)
43 | O=S(=O)(c1ccc(O)cc1)c1ccc(O)cc1 | – | – | inactive | inactive | inactive | inactive | inactive | inactive | – | -19.2% (inactive)
44 | CCNc1nc(NC(C)C)nc(SC)n1 | – | – | inactive | inactive | inactive | inactive | inactive | inactive | – | –
45 | CN(C)N=O | – | – | inactive | inactive | inactive | inactive | inactive | inactive | – | –
46 | CCOP(=S)(OCC)SCCSCC | – | – | inactive | inactive | inactive | inactive | inactive | inactive | – | 5.05% (inactive) and 1.7% (inactive)
47 | Nc1ccc(Cc2ccc(N)cc2)cc1 | – | – | inactive | inactive | inactive | inactive | inactive | inactive | – | -10.2% (inactive)
48 | CCC12COCN1COC2 | – | – | inactive | inactive | inactive | inactive | inactive | inactive | – | 1.37% (inactive) and 3.08% (inactive)
49 | CCN(CC)CCO | – | – | inactive | inactive | inactive | inactive | inactive | inactive | – | –
50 | ClCc1cccnc1 | – | – | inactive | inactive | inactive | inactive | inactive | inactive | – | 2.33% (inactive) and -1.14% (inactive)
51 | CCCCCCCCCl | – | – | inactive | inactive | inactive | inactive | inactive | inactive | – | 2.47% (inactive) and 5.32% (inactive)
52 | CCCCN(CCCC)SN(C)C(=O)Oc1cccc2c1OC(C)(C)C2 | – | – | inactive | inactive | inactive | inactive | inactive | – | – | -26.5% (inactive)
53 | Cc1[nH]c(=O)n(C(C)(C)C)c(=O)c1Cl | – | – | inactive | inactive | inactive | inactive | inactive | inactive | – | -2.63% (inactive) and 1.93% (inactive)
